GALC G270D act – enhancers of human galactocerebrosidase G270D mutant activity in cells | P54803 | 145M-Twi-hGALC-G270D cells (Twitcher mouse brain line with human GALC G270D), HMU-beta-Gal fluorescence, 48 h | 0.1% of 45,000 active | Potency, µM (titrated, usually from 57.5 µM), hits mostly activators | AID 1159614; further: nearly all actives have a fitted effect of over 65% in size
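Live 145M-Twi cells (Twitcher mouse brain-derived, GALC-null) stably expressing human GALC-G270D, with a wild-type GALC line, were compound-treated. Residual GALC activity was then read as fluorescence from 0.1 mM final HMU-β-gal at pH 5.2; higher signal means activation.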
B2AR arrestin ag – ADRB2 beta-arrestin recruitment | HTLA Tango cells, beta-arrestin recruitment, luciferase luminescence, 18 h | Potency, µM (top dose mostly 46.1 µM), most hits filed as activators | 44,000 tested, under 10 active
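First, Tango cells carrying beta2-AR and beta-arrestin fusions received compound up to 46 microM. After 18 hr at 37 degrees C, luciferase substrate was added for 15 minutes, then luminescence gave %Activity for curve fitting.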
DRV1 agonist – GPR32 (DRV1) agonism, beta-arrestin recruitment; O75388; CHO-K1 GPR32 beta-arrestin PathHunter luminescence, 90 min; zero percent set by DMSO-only wells; activation, % at 76.9 µM; 2.5% of 48,000 active; AID 1346428;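 active means activation of at least 60% and not above a set upper limit, about 1 call in 100 departs from these limits; inconclusive means activation of 40% to 60%, or above that upper limit; inactive means activation under 40%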
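GPR32 activation in stably transfected CHO-K1 cells, detected as beta-arrestin recruitment by enzyme-fragment complementation. Compound exposure: 90 min, 37 °C.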
NTMT1 inh – NTMT1 methyltransferase inhibition | 2.5% of 59,000 active | Q9BV86 | NTMT1 MTase-Glo SAH luminescence, purified enzyme | Potency, µM (titrated, usually from 114 µM), hits mostly inhibitors; further: nearly all actives have a fitted effect of over 65% in size
Target sequence (Q9BV86 whole entry, looked up): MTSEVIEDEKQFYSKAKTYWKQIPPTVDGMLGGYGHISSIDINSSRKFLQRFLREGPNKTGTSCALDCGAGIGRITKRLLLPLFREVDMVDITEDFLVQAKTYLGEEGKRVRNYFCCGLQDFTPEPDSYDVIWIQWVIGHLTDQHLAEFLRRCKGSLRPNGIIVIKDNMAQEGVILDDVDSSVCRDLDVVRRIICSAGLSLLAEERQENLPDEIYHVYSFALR
GALK inhibitor – inhibits human galactokinase; recombinant GALK, Kinase-Glo ATP luminescence, 1 h; Potency, µM (titrated, usually from 57.5 µM), usual class: inhibitors; 44,000 tested, under 10 active; AID 1347072
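5 nM GALK with 35 µM ATP and 100 µM galactose in HEPES pH 8.0, MgCl2, NaCl, DTT, BSA; 1 h RT reaction, remaining ATP detected by Kinase-Glo Plus luminescence after 10 min; qHTS concentration series.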
A number is an active result; – = inactive; ? = inconclusive; · = not tested or not shown; ! = not confirmed by another sample. Shown are actives, neighbours in structure and some others; about 3.6% of the full set was active somewhere. Unless noted, the call rests on the fitted dose curve; in most records, active means well fitted curve in the direction sought with a large enough effect; inconclusive means small, poorly fitted or top-dose-only effect, or another doubt; inactive means no such curve, though single readings can be large; an effect the other way counts as inactive or inconclusive.

SMILES	GALC G270D act	B2AR arrestin ag	DRV1 agonist	NTMT1 inh	GALK inhibitor
Oc1ccc(CNc2nccc3ccccc23)c2cccnc12	·	·	·	–	·
CC(CNc1nc2ccccc2c2nc(-c3ccccc3)nn12)c1ccccc1 (stereo not given)	25.1µM	–	–	–	–
Cc1cc(C)cc(NC(=O)Nc2ccc3nc(N4CCN(C)CC4)cc(C)c3c2)c1	17.8µM	–	–	–	–
COc1cc(C(=O)Nc2ccc3nc4n(c(=O)c3c2)CCCCC4)cc(OC)c1OC	–	–	–	50.1µM	–
Cc1cncc2cccc(S(=O)(=O)N3CCCNC[C@@H]3C)c12	·	·	·	79.4µM	·
CCOC(=O)c1c(S(=O)(=O)N2CCN(c3cccc(C(F)(F)F)c3)CC2)c(C)n(C)c1C	–	–	–	–	–
CCOc1ccccc1NC(=O)CSc1nc2ccccc2c2nc(CCn3cncc3C)nn12	–	–	97	?	–
CC#CC(=O)N1CC[C@@H](n2c(=O)n(-c3ccc(Oc4ccccc4)cc3)c3c(N)ncnc32)C1	·	·	·	71µM	·
O=S(=O)(c1ccc2c(c1)OCCO2)N1CCN(S(=O)(=O)c2ccc(Br)cc2F)CC1	·	·	·	–	·
COc1ccc(NC(=O)C2CCCN(S(=O)(=O)c3ccc4c(c3)CCCC(=O)N4)C2)cc1OC (stereo not given)	–	–	63	–	–
CC1CCCC(O)CCC/C=C/c2cc(OS(=O)(=O)O)cc(O)c2C(=O)O1 (stereo not given)	·	·	·	13µM	·
N[C@@H](CC(=O)O)C(=O)Nc1ccc(Cl)cc1C(=O)c1ccc[nH]1	·	·	·	–	·
COc1ccc(-c2ccc(NC(=O)c3cccs3)cn2)cc1	·	·	·	–	·
C=CC(=O)N1CCC[C@H](n2c(=O)n(-c3ccc(Oc4ccccc4)cc3)c3c(N)ncnc32)C1	·	·	·	89µM	·
Fc1cnc(-c2ccccc2C(F)F)nc1NCC1CCN(c2cnccn2)CC1	·	·	·	–	·
CC(=O)N1CCCC1c1nc2ccccc2n1Cc1c(F)cccc1Cl (stereo not given)	–	–	–	89µM	–
O=C(NO)C1(CS(=O)(=O)c2ccc(Oc3ccc(Cl)cc3)cc2)CCOCC1	·	·	·	–	·
O=C(Nc1ccc(Br)cc1)c1cccc(C(=O)Nc2ccc(Br)cc2)c1	–	–	71	–	–
CCOC(=O)c1c(NC(=O)/C=C/c2ccc(OC)c(OC)c2)sc(C(C)=O)c1C	–	–	–	–	–
COC(=O)c1c(NC(=O)COc2c(C)cccc2C)sc2c1CCCC2	–	–	–	–	–
CC(C)(O)C1Cc2c(ccc(C(=O)CCc3ccccc3)c2O)O1 (stereo not given)	·	·	·	–	·
COc1ccc(C(Nc2ccccn2)c2ccc3ccc(C)nc3c2O)cc1C (stereo not given)	–	–	90	–	–
Cc1ccccc1N1CC(c2nc3ccccc3n2Cc2ccc(Br)cc2)CC1=O (stereo not given)	–	–	92	–	–
O=c1sn(-c2cccc3ccccc23)c(=O)n1Cc1ccccc1	·	·	·	13µM	·
Cc1cc(C)n2ncc(C(=O)Nc3ccc(Br)cc3)c2n1	·	·	·	–	·
SMILES	GALC G270D act	B2AR arrestin ag	DRV1 agonist	NTMT1 inh	GALK inhibitor
CCOc1ccccc1NC(=O)c1c(NC(=O)COc2ccccc2)sc2c1CCCC2	–	–	105	–	–
CC1=C(C(=O)OC2CCCCCC2)C(c2c(Cl)cccc2Cl)CC(=O)N1 (stereo not given)	–	–	–	–	–
Cc1cc(C)c(NC(=O)Cn2c(=O)n(Cc3ccc(C(=O)NCc4ccco4)cc3)c(=O)c3sccc32)c(C)c1	–	–	–	50.1µM	–
Cc1cc2nc3ccc(=[N+](C)C)cc-3sc2cc1N	–	·	–	22µM	·
O=C(O)/C(S)=C/c1ccc(I)cc1	·	·	·	79.4µM	·
CN(C)CCN(Cc1ccc(-c2ccc(CNCCc3ccccc3)cc2)cc1)C(=O)CCC1CCCC1	·	·	·	–	·
COc1cccc(CNC(=O)Cn2c(=O)n3nc(-c4cccc(C)c4)nc3c3ccccc32)c1	–	–	–	–	–
